From PubChem BioAssay (NCI)
Compounds without any hit were thinned out: in the full panel of roughly 83,000, 20% have a hit.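 Each cell line was grown in a 96-well plate and treated with one concentration of compound for 48 hours. Values below 10 were considered active.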 Calls of active or inactive are those of the source.

Experiments:
Experiment in all cases: NCI-60 one-dose screen, 48 h (100 = growth as untreated, 0 = no growth, -100 = all killed)
Settings in all cases: 10 µM unless noted
NCI-H23 lung = system: NCI-H23 lung
NCI-H226 lung = system: NCI-H226 lung
NCI-H322M lung = system: NCI-H322M lung
HOP-62 NSCLC = system: HOP-62 NSCLC
NCI-H460 lung = system: NCI-H460 lung
HOP-92 NSCLC = system: HOP-92 NSCLC
NCI-H522 lung = system: NCI-H522 lung
A549/ATCC NSCLC = system: A549/ATCC NSCLC
786-0 renal = system: 786-0 renal
COLO 205 colon = system: COLO 205 colon

Measured: growth

CC1=C(C(=O)OCc2ccccc2)C(c2ccc3c(c2)OCO3)n2c(nc3ccccc32)N1 (stereo not given)
active: NCI-H460 lung 6.62%
inactive: NCI-H23 lung 49.3% | NCI-H226 lung 58.2% | NCI-H322M lung 47% | HOP-62 NSCLC 44.2% | HOP-92 NSCLC 78.5% | NCI-H522 lung 26.3% | A549/ATCC NSCLC 47.1% | 786-0 renal 43.1% | COLO 205 colon 37.2%

COc1ccc(-c2cc(-c3ccc(N(C)C)cc3)nc(NC(=O)c3cccnc3)n2)cc1
inactive: NCI-H23 lung 105% | NCI-H226 lung 98.8% | NCI-H322M lung 93% | HOP-62 NSCLC 100% | NCI-H460 lung 96.1% | HOP-92 NSCLC 124% | NCI-H522 lung 93% | A549/ATCC NSCLC 105% | 786-0 renal 103% | COLO 205 colon 104%

O=C(OCC(O)C(=O)NC12CC3CC(CC(C3)C1)C2)c1cccc(Br)c1 (stereo not given)
inactive: NCI-H23 lung 103% | NCI-H226 lung 97.5% | NCI-H322M lung 102% | HOP-62 NSCLC 96.9% | NCI-H460 lung 108% | HOP-92 NSCLC 90.1% | NCI-H522 lung 91.9% | A549/ATCC NSCLC 91.9% | 786-0 renal 102% | COLO 205 colon 105%

COc1cccc(/C=C2\CCc3ccccc3C2=O)c1
inactive: NCI-H23 lung 83.6% | NCI-H226 lung 93.6% | NCI-H322M lung 98% | HOP-62 NSCLC 88.4% | NCI-H460 lung 96.6% | HOP-92 NSCLC 64.3% | NCI-H522 lung 62.9% | A549/ATCC NSCLC 85.1% | 786-0 renal 81.4% | COLO 205 colon 112%

CCN1C(=O)N(CC)C2C1NC(=S)N2/N=C/C=C/c1ccccc1 (stereo not given)
inactive: NCI-H23 lung 21.4% | NCI-H322M lung 46.1% | HOP-62 NSCLC 29.3% | HOP-92 NSCLC 27.8% | A549/ATCC NSCLC 16.9% | 786-0 renal 25.6%
active: NCI-H226 lung -10.1% | NCI-H460 lung 5.19% | NCI-H522 lung -2.87% | COLO 205 colon -30.4%

COc1cc2nc3cc([N+](=O)[O-])ccc3c(NCCCNCCO)c2cc1OC
active: NCI-H23 lung -29.1% | NCI-H226 lung -39.5% | NCI-H322M lung -27.7% | HOP-62 NSCLC -60.6% | NCI-H460 lung -39% | HOP-92 NSCLC -46.4% | NCI-H522 lung -52% | A549/ATCC NSCLC -26.6% | 786-0 renal -39.2% | COLO 205 colon -76.2%

Cc1cc(C)n(C(=O)CSc2nc3sc4c(c3c(=O)n2-c2ccccc2)CCCCC4)n1
inactive: NCI-H23 lung 91.6% | NCI-H226 lung 98.1% | NCI-H322M lung 99.1% | HOP-62 NSCLC 96.3% | NCI-H460 lung 103% | HOP-92 NSCLC 95.1% | NCI-H522 lung 85.8% | A549/ATCC NSCLC 97.6% | 786-0 renal 108% | COLO 205 colon 115%

COc1nc2ccccc2cc1/C=[N+](\[O-])c1ccccc1
inactive: NCI-H23 lung 75.4% | NCI-H226 lung 69.5% | NCI-H322M lung 86.5% | HOP-62 NSCLC 80.4% | NCI-H460 lung 99.6% | HOP-92 NSCLC 64.4% | NCI-H522 lung 82.7% | A549/ATCC NSCLC 94.8% | 786-0 renal 102% | COLO 205 colon 108%

CCOc1ccccc1NC(=O)CCC(=O)OC
inactive: NCI-H23 lung 109% | NCI-H226 lung 101% | NCI-H322M lung 96.5% | HOP-62 NSCLC 94.8% | NCI-H460 lung 108% | HOP-92 NSCLC 110% | NCI-H522 lung 81.9% | A549/ATCC NSCLC 108% | 786-0 renal 91.1% | COLO 205 colon 103%

O=C(O)c1nn(-c2ccc(Cl)cc2)nc1N1CCCC1
inactive: NCI-H23 lung 91% | NCI-H226 lung 90.8% | NCI-H322M lung 97.7% | HOP-62 NSCLC 97.5% | NCI-H460 lung 101% | HOP-92 NSCLC 77.1% | NCI-H522 lung 89.3% | A549/ATCC NSCLC 101% | 786-0 renal 100% | COLO 205 colon 111%

CCCCC#Cc1c(I)n(C2OC(CO[Si](C)(C)C(C)(C)C)C3OC(C)(C)OC32)c(=O)[nH]c1=O (stereo not given)
inactive: NCI-H23 lung 78% | NCI-H226 lung 88.2% | NCI-H322M lung 84.3% | HOP-62 NSCLC 102% | NCI-H460 lung 107% | NCI-H522 lung 79.9% | A549/ATCC NSCLC 94% | 786-0 renal 82.4%
active: HOP-92 NSCLC -30.5% | COLO 205 colon -59.1%

Nc1nc(=O)n([C@H]2CC=C(CO)O2)cc1F
inactive: NCI-H23 lung 98.5% | NCI-H226 lung 99.6% | NCI-H322M lung 95.9% | HOP-62 NSCLC 99.1% | NCI-H460 lung 98.4% | HOP-92 NSCLC 101% | NCI-H522 lung 80.7% | A549/ATCC NSCLC 89.7% | 786-0 renal 102% | COLO 205 colon 107%

Cc1c(N2CCCCC2)[nH]c2ccccc12
inactive: NCI-H23 lung 108% | NCI-H226 lung 119% | NCI-H322M lung 104% | HOP-62 NSCLC 119% | NCI-H460 lung 101% | HOP-92 NSCLC 46.8% | NCI-H522 lung 90.2% | A549/ATCC NSCLC 89% | 786-0 renal 103% | COLO 205 colon 124%

O=C(NCCN1CCOCC1)c1cncnc1Nc1ccc2c(ccn2Cc2ccccn2)c1
inactive: NCI-H23 lung 102% | NCI-H226 lung 95.2% | NCI-H322M lung 105% | HOP-62 NSCLC 102% | NCI-H460 lung 103% | HOP-92 NSCLC 93.8% | NCI-H522 lung 83.7% | A549/ATCC NSCLC 101% | 786-0 renal 98.5% | COLO 205 colon 95.6%

CCOC(=O)CC1CSC(N/N=C(/C)c2cccc(C(F)(F)F)c2)=N1 (stereo not given)
inactive: NCI-H23 lung 103% | NCI-H226 lung 99.6% | NCI-H322M lung 89.6% | HOP-62 NSCLC 97% | NCI-H460 lung 110% | HOP-92 NSCLC 100% | NCI-H522 lung 82.2% | A549/ATCC NSCLC 87.7% | 786-0 renal 97% | COLO 205 colon 107%

COC(=O)c1c(C)nc(C)c2c1C(=O)C(Br)=C(NCCCCO)C2=O
inactive: NCI-H23 lung 51.1% | NCI-H226 lung 96.7% | NCI-H322M lung 75.5% | HOP-62 NSCLC 114% | NCI-H460 lung 40% | HOP-92 NSCLC 140% | NCI-H522 lung 71.1% | A549/ATCC NSCLC 75.1% | 786-0 renal 89.2% | COLO 205 colon 17%

COc1ccc(-c2cn(Cc3ccc4c(Br)cc(Br)c(O)c4n3)nn2)cc1
inactive: NCI-H23 lung 95.5% | NCI-H226 lung 101% | NCI-H322M lung 100% | HOP-62 NSCLC 98.4% | NCI-H460 lung 105% | HOP-92 NSCLC 80.3% | NCI-H522 lung 58.5% | A549/ATCC NSCLC 98.7% | 786-0 renal 104% | COLO 205 colon 107%

COC(=O)c1nc(-c2ccc(C)cc2)oc1N1CCOCC1
inactive: NCI-H23 lung 106% | NCI-H226 lung 94% | NCI-H322M lung 105% | HOP-62 NSCLC 98.3% | NCI-H460 lung 100% | HOP-92 NSCLC 102% | NCI-H522 lung 90.7% | A549/ATCC NSCLC 88.4% | 786-0 renal 82.3% | COLO 205 colon 111%

COc1cc(C(=O)n2nc(NCCCc3ccccc3)c3cc(N)ccc32)cc(OC)c1OC
inactive: NCI-H23 lung 92.8% | NCI-H226 lung 89.7% | NCI-H322M lung 106% | HOP-62 NSCLC 93.5% | NCI-H460 lung 102% | HOP-92 NSCLC 88.9% | NCI-H522 lung 74.6% | A549/ATCC NSCLC 93.3% | 786-0 renal 96.1% | COLO 205 colon 113%

CN1CCN(CCCNC(=O)c2c3c(n4ccccc24)C(=O)c2ncccc2C3=O)CC1
active: NCI-H23 lung -24.3% | NCI-H322M lung -23.9% | NCI-H460 lung -60.1% | NCI-H522 lung -43.4% | A549/ATCC NSCLC -25.5% | COLO 205 colon -73%
inactive: NCI-H226 lung 33.7% | HOP-62 NSCLC 25.8% | HOP-92 NSCLC 14.9% | 786-0 renal 28.5%

O=C(CN1C(=O)NC2NC(=O)NC21)N/N=C/c1cccc([N+](=O)[O-])c1 (stereo not given)
inactive: NCI-H23 lung 104% | NCI-H226 lung 94% | NCI-H322M lung 108% | HOP-62 NSCLC 107% | NCI-H460 lung 107% | HOP-92 NSCLC 123% | NCI-H522 lung 97.3% | A549/ATCC NSCLC 112% | 786-0 renal 106% | COLO 205 colon 122%

NCCCCCNc1noc(Cc2c[nH]c3cc(Br)ccc23)n1
active: NCI-H522 lung -38.3% | COLO 205 colon -0.719%
inactive: NCI-H23 lung 30.9% | NCI-H226 lung 61% | NCI-H322M lung 33.4% | HOP-62 NSCLC 21.6% | NCI-H460 lung 12.8% | HOP-92 NSCLC 19.7% | A549/ATCC NSCLC 24.6% | 786-0 renal 43.2%

CCN1C(=O)N(CC)C2C1NN=c1s/c(=C\c3ccc([N+](=O)[O-])cc3)c(=O)n12 (stereo not given)
active: NCI-H460 lung 8.23% | NCI-H522 lung -0.229%
inactive: NCI-H23 lung 47% | NCI-H226 lung 66.8% | NCI-H322M lung 54.6% | HOP-62 NSCLC 42.6% | HOP-92 NSCLC 79.2% | A549/ATCC NSCLC 30.4% | 786-0 renal 44.1% | COLO 205 colon 13.3%

CCOC(=O)c1c(NC(=S)Nc2ccc([N+](=O)[O-])cc2)sc2c1CCCCC2
inactive: NCI-H23 lung 69.4% | NCI-H226 lung 70.8% | NCI-H322M lung 83.5% | HOP-62 NSCLC 102% | NCI-H460 lung 69.7% | NCI-H522 lung 58.7% | A549/ATCC NSCLC 84.4% | 786-0 renal 92.9% | COLO 205 colon 105%
active: HOP-92 NSCLC 0.0405%

C#Cc1cccc(Nc2nc(Cl)nc3cc(NC(=O)CCl)ccc23)c1
active: NCI-H23 lung -73.9% | NCI-H226 lung -49.4% | NCI-H322M lung -73.1% | HOP-62 NSCLC -77% | NCI-H460 lung -58.9% | HOP-92 NSCLC -82.7% | NCI-H522 lung -69.1% | 786-0 renal -83.6% | COLO 205 colon -70.5%
inactive: A549/ATCC NSCLC 13.1%

C#CCOc1cccc(Nc2ncnc3c(NC(=O)CCl)cccc23)c1
inactive: NCI-H226 lung 48.9% | NCI-H322M lung 72.5% | HOP-62 NSCLC 95.7% | NCI-H460 lung 51.2% | A549/ATCC NSCLC 47.4%
active: NCI-H23 lung 6.09% | HOP-92 NSCLC -62.1% | NCI-H522 lung -73.5% | 786-0 renal -45.4% | COLO 205 colon -55.5%

O=C(Nc1ccccc1)Nc1ccccc1CNc1nc(Nc2ccc(OCCN3CCCC3)cc2)ncc1Cl
active: NCI-H460 lung -37.7% | 786-0 renal 9.35%
inactive: NCI-H23 lung 68.1% | NCI-H226 lung 89.4% | NCI-H322M lung 91.1% | HOP-62 NSCLC 79.3% | HOP-92 NSCLC 65.1% | NCI-H522 lung 58.6% | A549/ATCC NSCLC 59.4% | COLO 205 colon 33%
